{"source": "the supplement of paper PMC6992640", "assay_in_all_cases": "cell viability (% of vehicle); higher = less cytotoxic", "conditions_in_all_cases": "10 µM; 72 h", "key": {"HCI01": {"test_system": "HCI01 (cells of a triple-negative basal-like breast cancer xenograft)"}, "HCI03": {"test_system": "HCI03 (cells of an ER-positive luminal breast cancer xenograft)"}, "HCI09": {"test_system": "HCI09 (cells of a triple-negative luminal androgen receptor type breast cancer xenograft)"}, "HCI11": {"test_system": "HCI11 (cells of an ER-positive luminal breast cancer xenograft)"}, "HCI13": {"test_system": "HCI13 (cells of an ER-positive luminal breast cancer xenograft)"}, "HCI16": {"test_system": "HCI16 (cells of a triple-negative basal-like breast cancer xenograft)"}, "UCD52": {"test_system": "UCD52 (cells of a triple-negative basal-like breast cancer xenograft)"}, "WHIM2": {"test_system": "WHIM2 (cells of a triple-negative basal-like breast cancer xenograft)"}, "WHIM30": {"test_system": "WHIM30 (cells of a triple-negative basal-like breast cancer xenograft)"}}, "note": "± gives the standard deviation of the averaged measurements.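 Also: PDX cells carrying CMV promoter-driven luciferase, viability read as total photon flux per second by IVIS imaging following D-luciferin, vehicle control 0.1% DMSO.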"}
{"smiles": "COc1ccc2c(c1)c(CC(=O)O)c(C)n2C(=O)c1ccc(Cl)cc1", "note": "[Indomethacin]", "values": [{"measurement": "cell viability", "setting": "HCI01", "value": "106 ± 20"}, {"measurement": "cell viability", "setting": "HCI03", "value": 88.7}, {"measurement": "cell viability", "setting": "HCI09", "value": "96.7 ± 1.1"}, {"measurement": "cell viability", "setting": "HCI11", "value": 79.2}, {"measurement": "cell viability", "setting": "HCI13", "value": "105 ± 4.9"}, {"measurement": "cell viability", "setting": "HCI16", "value": 92}, {"measurement": "cell viability", "setting": "UCD52", "value": "72.4 ± 13"}, {"measurement": "cell viability", "setting": "WHIM2", "value": "92.1 ± 4.3"}, {"measurement": "cell viability", "setting": "WHIM30", "value": "93 ± 5.3"}]}
{"smiles": "CN(CCOc1ccc(CC2SC(=O)NC2=O)cc1)c1ccccn1", "note": "(stereo unspecified) [Rosiglitazone]", "values": [{"measurement": "cell viability", "setting": "HCI01", "value": "176 ± 35"}, {"measurement": "cell viability", "setting": "HCI03", "value": 162}, {"measurement": "cell viability", "setting": "HCI09", "value": "129 ± 33"}, {"measurement": "cell viability", "setting": "HCI11", "value": 153}, {"measurement": "cell viability", "setting": "HCI13", "value": "189 ± 26"}, {"measurement": "cell viability", "setting": "HCI16", "value": 142}, {"measurement": "cell viability", "setting": "UCD52", "value": "124 ± 10"}, {"measurement": "cell viability", "setting": "WHIM2", "value": "174 ± 17"}, {"measurement": "cell viability", "setting": "WHIM30", "value": "199 ± 3.1"}]}
{"smiles": "CNC(C)C1CCC(N)C(OC2C(N)CC(N)C(OC3OCC(C)(O)C(NC)C3O)C2O)O1.O=S(=O)(O)O", "note": "(stereo unspecified) [Gentamycin Sulfate]", "values": [{"measurement": "cell viability", "setting": "HCI01", "value": "119 ± 8.9"}, {"measurement": "cell viability", "setting": "HCI03", "value": 90.7}, {"measurement": "cell viability", "setting": "HCI09", "value": "100 ± 26"}, {"measurement": "cell viability", "setting": "HCI11", "value": 101}, {"measurement": "cell viability", "setting": "HCI13", "value": "94.4 ± 9.3"}, {"measurement": "cell viability", "setting": "HCI16", "value": 97}, {"measurement": "cell viability", "setting": "UCD52", "value": "94.8 ± 20"}, {"measurement": "cell viability", "setting": "WHIM2", "value": "72.4 ± 2"}, {"measurement": "cell viability", "setting": "WHIM30", "value": "116 ± 21"}]}
{"smiles": "COc1ccc2c(c1)c(CC(=O)OCC(=O)O)c(C)n2C(=O)c1ccc(Cl)cc1", "note": "[Acemetacin]", "values": [{"measurement": "cell viability", "setting": "HCI01", "value": "108 ± 3.5"}, {"measurement": "cell viability", "setting": "HCI03", "value": 113}, {"measurement": "cell viability", "setting": "HCI09", "value": "97.6 ± 29"}, {"measurement": "cell viability", "setting": "HCI11", "value": 97.4}, {"measurement": "cell viability", "setting": "HCI13", "value": "111 ± 9"}, {"measurement": "cell viability", "setting": "HCI16", "value": 106}, {"measurement": "cell viability", "setting": "UCD52", "value": "78.2 ± 5"}, {"measurement": "cell viability", "setting": "WHIM2", "value": "86.9 ± 22"}, {"measurement": "cell viability", "setting": "WHIM30", "value": "76.6 ± 11"}]}
